This note sets out measurements from PubChem BioAssay.

The subject of assay [1] is TRPC4 beta (transient receptor potential cation channel C4), mouse. Nature of the assay: TRPC4 cation channel opening, retest – cell-based, Fluo4 calcium, HEK293 TRPC4beta/mu-opioid, duplicates, 10 µM, confirmation (AID 2426). Particulars: Fluo4 calcium fluorescence, at 10 µM; stronger effect = higher value.
For assay [2], the system named is transient receptor potential cation channel C4 beta (TRPC4), mouse. Nature of the assay: TRPC4 cation channel opening, second retest – cell-based, second round, Fluo4, HEK293 TRPC4beta/mu-opioid, 1 µM, confirmation (AID 2461;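 active = primary screen active and over 50% activation in each of two duplicate runs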). To be noted: Fluo4 calcium fluorescence, at 1 µM; stronger effect = higher value.
Assay [3] deals with TRPC4 (transient receptor potential cation channel C4 beta), mouse. Description: potentiation of DAMGO EC20 TRPC4 response – cell-based, second round, Fluo-4, HEK293 TRPC4beta/mu-opioid, 1 µM, confirmation (AID 2554;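 active = primary screen hit whose fluorescence ratio, in both repeats, exceeds the weak agonist control mean by 3 SD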). To be noted: DAMGO EC20, Fluo-4 calcium flux, at 1 µM; stronger effect = higher value. A general note: Calcium flux is commonly read through the fluorescence of an indicator in the cells.

For assay [4], the system named is TRPC4 beta (transient receptor potential cation channel C4), mouse. Description: potentiation of DAMGO EC20 TRPC4 response – cell-based, Fluo-4, HEK293 TRPC4beta/mu-opioid, confirmation (AID 2555;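 active = primary screen hit whose calcium fluorescence ratio, in both repeats, exceeds the weak agonist control mean by 3 SD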). Particulars: DAMGO EC20, Fluo-4 calcium flux, at 10 µM; stronger effect = higher value.
Assay [5] concerns the target Short transient receptor potential channel 4 (Mus musculus) (UniProt Q9QUQ5). Nature of the assay: blockers of DAMGO-evoked TRPC4 calcium flux – cell-based, Fluo4, HEK293 TRPC4beta/mu-opioid, confirmation (AID 2636;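 active = calcium signal cut by more than 3 SD below the full-agonist control yet still positive, in both repeats and the earlier primary screen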). Particulars: at 10 µM; stronger effect = higher value.
Assay [6] has the same target. Description: blockers of DAMGO-evoked TRPC4 calcium flux – cell-based, second round, Fluo4, HEK293 TRPC4beta/mu-opioid, 1 µM, confirmation (AID 2637;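 active = calcium signal ratio cut to more than 3 SD under the fully stimulated control mean yet still positive, in both repeats and the primary screen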;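 as to inhibition: percent of integrated ratio relative to wells lacking test compound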). To be noted: at 1 µM; stronger effect = higher value.
Assay [7] shares this target. Nature of the assay: calcium entry via TRPC4 opening agents – cell-based, HEK293 TRPC4/mu-opioid, Fluo-4 calcium, dose response (AID 434937;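 active = primary screen activator hit with a dose response curve and TRPC4 channel activation at any tested dose; inactive = no activation, no dose response, or not a primary hit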).
For assay [8] the target is unchanged. Nature of the assay: potentiation of DAMGO-evoked TRPC4 calcium signal – cell-based, HEK293 TRPC4/mu-opioid, Fluo-4 calcium, EC20 DAMGO, dose response (AID 434941;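 active = earlier screen potentiator hit that boosts the TRPC4 ion channel at some dose, with a dose response; inactive = no potentiation, no dose response, or not a prior hit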;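 also: calcium entry triggered by an EC20 dose of DAMGO at the co-expressed mu-opioid receptor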).
Assay [9] has as its target Short transient receptor potential channel 6 (Mus musculus) (UniProt Q61143). Description: TRPC6 blockade by TRPC4 inhibitor hits – cell-based, HEK293, membrane potential dye, duplicate, selectivity assay for TRPC4 inhibitor project, confirmation (AID 434948;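 active = active in primary screen and both duplicates, each dropping signal beyond three positive-control SD with fluorescence still positive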). To be noted: HEK293 TRPC6, membrane potential dye fluorescence, at 10 µM, stimulated with maximal-effect acetylcholine; stronger effect = higher value.

Assay [10] has the same target. Description: TRPC6 opening by TRPC4 activator hits – cell-based, HEK293, membrane potential dye, duplicate, selectivity assay for TRPC4 activator project, confirmation (AID 434950;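 active = membrane potential signal rise above negative control mean plus 3 SD in both duplicates, also active in the earlier TRPC4 screen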). Particulars: HEK293 TRPC6, membrane potential fluorescence, at 10 µM; activation: stronger effect = higher value; outcome: activation.
For assay [11] the target is unchanged. Description: positive modulators of mouse TRPC6 channel – HEK293 cells, membrane potential dye, duplicate, selectivity assay for TRPC4 potentiator project, confirmation (AID 434952;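 active = compound raising the membrane signal above positive-control mean plus 3 SD in both repeats, and a primary screen hit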). Particulars: HEK293 TRPC6, membrane potential dye fluorescence, at 10 µM, maximal acetylcholine added after compound; stronger effect = higher value.
Assay [12] deals with Short transient receptor potential channel 4 (Mus musculus) (UniProt Q9QUQ5). Description: calcium flux activators in TRPC4/5HT1a cells, counter-screen for TRPC4 activator project, cell-based, second counter screen, HEK293 TRPC4/5HT1a, Fluo-4 (AID 434977;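 active = calcium signal rise above buffer-control mean plus 5 SD in both duplicates, and also a hit in the primary screen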). To be noted: Fluo-4 calcium flux, at 10 µM; stronger effect = higher value.
Assay [13] in a line: serotonin-gated TRPC4 signal block – cell-based, second counter screen, HEK293 TRPC4/5HT1a, Fluo-4, counter-screen for TRPC4 inhibitor project, confirmation (AID 434978;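 active = primary screen active whose calcium signal fell more than 3 SD beyond the full-serotonin control mean in both duplicate plates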;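 as to outcome: serotonin given first at submaximal then at maximal dose after compound preincubation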). To be noted: Fluo-4 calcium flux, at 10 µM, serotonin added to trigger calcium flux; stronger effect = higher value.
Assay [14] deals with TRPC4 (mouse), co-expressed with 5HT1a in HEK293. Description: enhancement of serotonin-evoked TRPC4 response – cell-based, second counter screen, HEK293 TRPC4/5HT1a, Fluo-4, counter-screen for TRPC4 potentiator project, confirmation (AID 434979;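 active = signal rise over 3 SD above mean of control wells given weak agonist, in both repeats and first screen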). To be noted: Fluo-4 calcium flux, at 10 µM, serotonin added at its EC20 dose; stronger effect = higher value. Background: Counterscreens check selectivity or assay interference.

The nature of assay [15]: nonspecific calcium rise without TRPC4 – cell-based, HEK293 mu-opioid receptor line, counter-screen for TRPC4 activator project, confirmation (AID 449723;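 active = hit in primary screen, with calcium signal over 5 SD above buffer well mean in both duplicates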;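 also: counter screen cells carry the mu-opioid receptor alone and lack TRPC4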). To be noted: HEK293 mu-opioid cells, Fluo-4 calcium fluorescence, at 10 µM; stronger effect = higher value.
The nature of assay [16]: nonspecific potentiation of DAMGO calcium response – cell-based, HEK293 mu-opioid receptor line, counter-screen for TRPC4 allosteric potentiator project, confirmation (AID 449724;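 active = calcium signal rise more than 3 SD above the low-dose agonist control mean, in both duplicate plates and the primary screen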;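 also: HEK293 cells carrying mu-opioid receptor only with no TRPC4 channel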). To be noted: HEK293 mu-opioid receptor cells, Fluo-4 calcium flux, at 10 µM, compound added before EC20 DAMGO stimulus; stronger effect = higher value.

For part of these data: Results with a measured potency or affinity are listed apart. Calls of active or inactive are those of the source.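 The calls were made as follows, unless noted: active = fluorescence ratio normalized to control raised more than 50% in primary screen plus both repeat runs; inactive = the rest.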

What is called inhibition is the relative decrease from the control value, in per cent.

Short transient receptor potential channel 4 (Mus musculus), sequence (Q9QUQ5 whole entry, looked up): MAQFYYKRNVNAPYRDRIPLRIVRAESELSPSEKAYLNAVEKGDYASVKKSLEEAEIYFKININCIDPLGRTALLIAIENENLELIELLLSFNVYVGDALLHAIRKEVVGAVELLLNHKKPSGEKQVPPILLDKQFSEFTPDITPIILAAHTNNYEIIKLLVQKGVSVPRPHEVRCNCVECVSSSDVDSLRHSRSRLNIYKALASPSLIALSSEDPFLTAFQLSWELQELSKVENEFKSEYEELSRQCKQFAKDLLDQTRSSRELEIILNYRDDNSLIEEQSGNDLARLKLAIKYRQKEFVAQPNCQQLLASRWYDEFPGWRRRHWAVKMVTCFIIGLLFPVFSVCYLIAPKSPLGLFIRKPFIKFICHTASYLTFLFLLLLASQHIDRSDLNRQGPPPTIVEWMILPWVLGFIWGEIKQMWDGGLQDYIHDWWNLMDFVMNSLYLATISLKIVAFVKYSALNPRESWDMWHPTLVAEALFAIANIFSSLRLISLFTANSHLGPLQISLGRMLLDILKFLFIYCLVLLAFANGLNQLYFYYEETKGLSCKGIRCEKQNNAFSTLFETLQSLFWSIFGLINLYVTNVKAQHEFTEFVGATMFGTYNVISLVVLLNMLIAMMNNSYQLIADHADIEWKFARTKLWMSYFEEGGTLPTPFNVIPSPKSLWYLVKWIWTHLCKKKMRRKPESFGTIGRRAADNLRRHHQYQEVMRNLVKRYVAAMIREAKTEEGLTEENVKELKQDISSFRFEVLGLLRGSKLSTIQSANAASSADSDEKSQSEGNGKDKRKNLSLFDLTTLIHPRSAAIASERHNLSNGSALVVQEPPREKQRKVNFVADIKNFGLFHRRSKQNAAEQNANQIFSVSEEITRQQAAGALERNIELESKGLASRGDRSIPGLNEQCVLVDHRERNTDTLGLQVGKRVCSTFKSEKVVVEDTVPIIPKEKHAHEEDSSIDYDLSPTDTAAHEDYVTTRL
Short transient receptor potential channel 6 (Mus musculus), sequence (Q61143 whole entry, looked up): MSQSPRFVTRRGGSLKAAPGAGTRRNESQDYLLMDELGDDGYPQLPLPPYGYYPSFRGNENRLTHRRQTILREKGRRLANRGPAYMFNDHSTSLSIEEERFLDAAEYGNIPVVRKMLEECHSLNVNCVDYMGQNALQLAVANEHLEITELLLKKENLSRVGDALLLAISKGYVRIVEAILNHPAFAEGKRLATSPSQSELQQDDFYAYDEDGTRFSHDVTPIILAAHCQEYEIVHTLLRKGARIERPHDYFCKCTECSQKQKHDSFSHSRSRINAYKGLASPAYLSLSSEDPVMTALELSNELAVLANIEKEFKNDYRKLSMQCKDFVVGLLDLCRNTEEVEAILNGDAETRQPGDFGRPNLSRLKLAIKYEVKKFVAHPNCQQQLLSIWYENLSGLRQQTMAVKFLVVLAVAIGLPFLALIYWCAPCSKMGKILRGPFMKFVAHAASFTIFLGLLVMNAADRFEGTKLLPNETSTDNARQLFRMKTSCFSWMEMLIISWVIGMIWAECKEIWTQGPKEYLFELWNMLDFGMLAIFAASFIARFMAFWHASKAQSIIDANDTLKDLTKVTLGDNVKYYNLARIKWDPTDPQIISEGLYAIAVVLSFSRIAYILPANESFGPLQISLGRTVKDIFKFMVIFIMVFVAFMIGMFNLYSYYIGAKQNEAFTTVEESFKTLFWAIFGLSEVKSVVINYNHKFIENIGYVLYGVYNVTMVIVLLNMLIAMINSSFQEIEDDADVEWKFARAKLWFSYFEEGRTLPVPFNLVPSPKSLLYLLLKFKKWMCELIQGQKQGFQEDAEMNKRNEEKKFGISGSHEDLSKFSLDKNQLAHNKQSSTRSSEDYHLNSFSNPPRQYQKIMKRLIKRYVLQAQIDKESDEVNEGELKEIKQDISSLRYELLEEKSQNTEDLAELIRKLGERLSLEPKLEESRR

With `CCN(CC)CCN(C(=O)c1ccccc1OC)c1nc2ccc(F)cc2s1`, the outcome in [1], in assay [2], in [3], in assay [4], in assay [6] and in assay [7] was inactive. The result in assay [8], in [9], in assay [10], in [11], in assay [12] and in [13] was inactive. Besides, the outcome in assay [14], in assay [15] and in assay [16] was inactive. Also, in assay [5], the inhibition was 84% (active).
For the molecule `Cc1cccc(N2CCN(Cc3ccoc3)CC2)c1C`, the outcome in assay [1], in [2], in assay [3], in assay [4], in assay [6] and in assay [7] was inactive. Also, the outcome in [8], in assay [9], in assay [10], in assay [11], in assay [12] and in [14] was inactive. Also, the outcome in assay [15] and in assay [16] was inactive. Also, the inhibition in assay [5] was 72% (active); in assay [13], 25.2% (active).
For `COc1ccc2c(C)cc(N3CCCCCC3)nc2c1`, the result in assay [1], in [2], in assay [3], in assay [4], in assay [7] and in assay [8] was inactive. The molecule was called inactive in assay [10], in assay [11], in assay [12], in [14], in assay [15] and in assay [16]. The inhibition in assay [5] is 96% (active); in assay [6], 63% (active); in assay [9], 33.5% (active); in assay [13], 20.8% (active).
For the molecule `COc1cc(CNC2CCCC2)c(Br)cc1OC1CCCC1`, the result in assay [1], in assay [2], in assay [3], in assay [4], in assay [6] and in assay [7] was inactive. Besides, the outcome in assay [8], in assay [10], in [11], in [12], in assay [13] and in assay [14] was inactive. Besides, the outcome in assay [15] and in assay [16] was inactive. Further, the inhibition in [5] was 95% (active); in assay [9] it was 53% (active).
Regarding `COc1cccc(C(CNC(=O)C(c2ccccc2)c2ccccc2)N(C)C)c1` (stereo not given), the result in assay [1], in assay [2], in [3], in [4], in assay [6] and in assay [7] was inactive. Also, the outcome in [8], in assay [9], in [10], in [11], in assay [12] and in assay [13] was inactive. The outcome in [14], in [15] and in [16] was inactive. In [5], the inhibition is 89% (active).
With `Cc1cc2cc(C#N)c(NCCNC(=S)NCCCN3CCOCC3)nc2cc1C`, the result in assay [1], in assay [2], in assay [3], in assay [4], in [6] and in assay [7] was inactive. Besides, the outcome in [8], in assay [9], in assay [10], in assay [11], in assay [12] and in [14] was inactive. Further, the result in assay [15] and in assay [16] was inactive. Besides, the inhibition is 94% (active) in assay [5] and 26.6% (active) in assay [13].
With `C#Cc1ccc(CN2CCCC(C(=O)Nc3ccccc3Oc3cccnc3)C2)cc1` (stereo not given), the result in assay [1], in assay [2], in assay [3], in assay [4], in assay [7] and in assay [8] was inactive. For the same molecule, the molecule was called inactive in [9], in assay [10], in [11], in [12], in assay [14] and in assay [15]. Further, in [16], the outcome was inactive. For the same molecule, the inhibition was 92% (active) in [5], 39% (active) in assay [6] and 21.7% (active) in assay [13].
Take `OCC1(CCCc2ccccc2)CCN(Cc2cc(F)ccc2F)CC1`: the outcome in assay [1], in [2], in assay [3], in assay [4], in assay [6] and in assay [7] was inactive. Further, the result in assay [8], in assay [9], in [10], in [11], in [12] and in assay [13] was inactive. In addition, the outcome in assay [14], in [15] and in assay [16] was inactive. For the same molecule, the inhibition in [5] was 92% (active).
In the case of `CCOc1ccc(-c2cc(NC(=O)c3c(F)cccc3F)c(C(=O)O)s2)cc1`, the result in assay [1], in [2], in [3], in assay [4], in assay [7] and in assay [8] was inactive. Also, the result in assay [9], in assay [10], in assay [11], in assay [12], in assay [14] and in [15] was inactive. Moreover, the outcome in assay [16] was inactive. In addition, the figures for the inhibition in assay [5], in [6] and in [13] were 98% (active), 41% (active) and 6.94% (active), respectively.
For `Cc1nn(C)c(C)c1Sc1ccc(Br)cc1`, the outcome in assay [1], in [2], in assay [3], in [4], in [6] and in assay [7] was inactive. Further, the outcome in assay [8], in [9], in assay [10], in assay [11], in assay [12] and in [14] was inactive. Moreover, the result in assay [15] and in assay [16] was inactive. For the same molecule, the inhibition in assay [5] is 82% (active); in assay [13], 24.8% (active).
For `NC(=O)c1nsc(C(=O)N(Cc2ccco2)C(C(=O)NCc2ccc(F)cc2)c2ccc(O)cc2)c1N` (stereo not given), the result in [1], in assay [2], in assay [3], in [4], in assay [7] and in assay [8] was inactive. Further, the molecule was classed as inactive in [9], in assay [10], in assay [11], in assay [12], in assay [14] and in [15]. Further, the result in [16] was inactive. The inhibition is 84% (active) in [5], 55% (active) in [6] and 25.1% (active) in assay [13].
`CC(C)Cc1cc(CN2CCCC(CO)(Cc3cccc(Cl)c3)C2)[nH]n1` (stereo not given): the result in assay [1], in assay [2], in assay [3], in [4], in assay [6] and in [7] was inactive. Besides, the result in assay [8], in [9], in assay [10], in assay [11], in [12] and in assay [14] was inactive. Moreover, the outcome in assay [15] and in [16] was inactive. In addition, the inhibition in [5] was 91% (active); in [13], 42.2% (active).
Regarding `CC(C)(c1ccccc1)c1ccc(OCCCNCCO)cc1`, the result in assay [1], in assay [2], in assay [3], in assay [4], in [6] and in [7] was inactive. Besides, the outcome in [8], in assay [9], in assay [10], in assay [11], in assay [12] and in assay [14] was inactive. The result in assay [15] and in assay [16] was inactive. In addition, the inhibition in assay [5] is 79% (active); in [13] it was 13.3% (active).
With `CCCc1nc2ccccc2n1Cc1ccccc1OC`, the result in [1], in assay [2], in assay [3], in [4], in assay [6] and in assay [7] was inactive. Moreover, the outcome in [8], in assay [9], in [10], in assay [11], in assay [12] and in assay [14] was inactive. The result in assay [15] and in assay [16] was inactive. Besides, the inhibition is 88% (active) in assay [5] and 32.4% (active) in [13].
As to `Oc1ccc(CN2CCc3ccccc3C2)c2cccnc12`, the outcome in assay [1], in assay [2], in assay [3], in assay [4], in assay [7] and in assay [8] was inactive. For the same molecule, the molecule was called inactive in [10], in assay [11], in assay [12], in assay [14], in assay [15] and in assay [16]. Moreover, the inhibition is 97% (active) in assay [5], 45% (active) in assay [6], 58% (active) in assay [9] and 19.6% (active) in assay [13].
